system: PPARg:RXRa 30nM:10nM, anti-RXR (NR concentration 30 nM, RXRa partner concentration 10 nM); assay: PBM binding z-score (relative to random genomic background probes); higher = stronger binding; sequences stand for … in GC…GCGATTGACAGCGTAGAATGAAGG
Summary of the method: (§1)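 The probes on custom Agilent 4×180K protein-binding microarrays were double-stranded, with 34-nt variable regions bearing direct-repeat seeds, single-nucleotide variants, half-site ablations and random human genomic background sequences. Incubation lasted 1 h with ligand-free nuclear receptor dimers in PBS pH 7.4, 2% milk, 0.02% Triton X-100, 1 mM DTT, 0.2 mg/mL BSA and 0.4 mg/ml salmon testes DNA. Antibodies against each partner (one per run) detected bound dimers, and fluorescence scans were regression-normalized. Binding z-scores take the random background probes as reference.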

Row | Sequence | PBM binding z-score
1 | TCATAAAGGTAAACAGGTGAAAGTCCGTAAGTTA | 4.28
2 | ATATGTAGGTTACATCCGGTTCATTCAGGCTATG | 2.2
3 | TCTATTAGTTGACGGGCAACCGACGAGTCCGTTT | 3.47
4 | CAGCCAAGGTCAGGGCCAGTATAGGAGGAACGTT | 0.584
5 | CGTCCAAGGTCAGAGAGGTCAGTCAATGCCGAGT | 1.03
6 | CGTCCAAGGTCAAAAGTCAGTGAAGAGATGACGG | 3.41
7 | TAGCATAGGTCATTGGGCCAGTATAGTACGCATC | 1.75
8 | ATCGAAAGGTCGAAGGTGTGTATACCCACCCGAA | 1.5
9 | GTACCAAGGTGAATAGGTTGTTGATGAGTAGGCG | -0.0689
10 | TAGCCTAGGTCATTGCGCCAGTATAGTACGCATC | 0.591
11 | AGTCAAAGTTCACTAGTTAACGTAAGATTCAGCT | 2.56
12 | CCTAGTTGGTCAGGAGGGCACACACCGGATATGA | 0.0866
13 | TCTTGTAGATCAGCAGGTTCAGAAAGCTGGCCAA | 2.02
14 | TCTATTAGTTGAAGGGAAACCGACGAGTCCGTTT | 4.34
15 | ACTACCAGGCCAAGTTTGGGTCACTCAAACAAAG | -0.29
16 | GCTAGCAGGCCATTTGGGTCACTCGATGACGGGC | -0.472
17 | TCTAGTTGGTCAAAGGTCACACGCTCGAAATGCG | 12.1
18 | AGAATGTGGTTATACGTAGATCAGGGAAGAAAGT | 0.568
19 | CCTTACTGGTCACTGACAGGTTATAGCATTTGGA | -0.0661
20 | TTACCAAGGTGAGCTGAGGTCCTTGATCCAACTC | -0.357

Row | Sequence | PBM binding z-score
21 | TCATATAGGTATAGGTGAAAGTCGAACGATATGA | 3.51
22 | ACTAGCAGGCCAAGATTGGGTCACTCAAACAAAG | -0.526
23 | ATCTCTAGGTCACAAGTTCAGTGAAAGAGAGGAC | 3.16
24 | GGAACGAGGGCAAGTGGATAGCAGAGTTTGATGG | -0.127
25 | TGTCAAAGTTCATAGGTAACGTAAGTATCCACAC | 4.42
26 | GCTATTAGTTGAAACGGCAACCGAATGATTCTCG | 0.0955
27 | CAAACTAGGACAAAGGTCAAAGTCGAGCCAACCA | 10.9
28 | CCTTACGGGTCCAGGTTATAGCACGGGTGGTACG | -0.404
29 | CGAACTAGGTCATTGACTGGACAGTGAATAGTAA | 3.34
30 | TAGCCTAGATCATGCGGGCCAGTATAGTGTCGGC | -0.938
31 | TCTGCTAGGTCAGCGATGGTCAGCTAATCTGCTA | 1.56
32 | ACAGACAGGTGATGTAGGTAACTCAGGCTATCAT | -0.31
33 | TCTTTTAGATCAAAGGTTAAGAAAGCCGAAGCCT | 6.34
34 | TCTTGTAGATCAATAGAGGTTAAGAAGGTGCGCT | 2.75
35 | TCTGCTAGGTCAGTTGGTCACCTAACGAGCTGCC | 1.38
36 | GTATCAAGGTGAATAGGTCGTTGATGAGTAGGCG | 1.16
37 | ATCTCTAGGTAACACGTTCAGTGAAAGAGAGGAC | 0.213
38 | TTACCAAGGTGAAAGGTCGTTCATGCACGCCTTG | 8.68
39 | ACACGGAGGACAAAGGTCAGAGCTACGCCAGTGA | 5.39
40 | TCATATAGGTAAACAGGTGACAGTCCGTAAGTTA | 4.16

system: PPARg:RXRa 90nM:30nM, anti-RXR (NR concentration 90 nM, RXRa partner concentration 30 nM); assay: as above
Summary of the method: as §1

Row | Sequence | PBM binding z-score
41 | TCATAAAGGTAAACAGGTGAAAGTCCGTAAGTTA | 3.89
42 | ATATGTAGGTTACATCCGGTTCATTCAGGCTATG | 3.81
43 | TCTATTAGTTGACGGGCAACCGACGAGTCCGTTT | 2.48
44 | CAGCCAAGGTCAGGGCCAGTATAGGAGGAACGTT | 1.61
45 | CGTCCAAGGTCAGAGAGGTCAGTCAATGCCGAGT | 2.63
46 | CGTCCAAGGTCAAAAGTCAGTGAAGAGATGACGG | 5
47 | TAGCATAGGTCATTGGGCCAGTATAGTACGCATC | 3.7
48 | ATCGAAAGGTCGAAGGTGTGTATACCCACCCGAA | 2.35
49 | GTACCAAGGTGAATAGGTTGTTGATGAGTAGGCG | 0.204
50 | TAGCCTAGGTCATTGCGCCAGTATAGTACGCATC | 1.63
51 | AGTCAAAGTTCACTAGTTAACGTAAGATTCAGCT | 4.89
52 | CCTAGTTGGTCAGGAGGGCACACACCGGATATGA | 0.594
53 | TCTTGTAGATCAGCAGGTTCAGAAAGCTGGCCAA | 1.52
54 | TCTATTAGTTGAAGGGAAACCGACGAGTCCGTTT | 3.16
55 | ACTACCAGGCCAAGTTTGGGTCACTCAAACAAAG | 0.255
56 | GCTAGCAGGCCATTTGGGTCACTCGATGACGGGC | 0.633
57 | TCTAGTTGGTCAAAGGTCACACGCTCGAAATGCG | 11.5
58 | AGAATGTGGTTATACGTAGATCAGGGAAGAAAGT | 0.428
59 | CCTTACTGGTCACTGACAGGTTATAGCATTTGGA | 0.378
60 | TTACCAAGGTGAGCTGAGGTCCTTGATCCAACTC | -0.0305

Row | Sequence | PBM binding z-score
61 | TCATATAGGTATAGGTGAAAGTCGAACGATATGA | 3.05
62 | ACTAGCAGGCCAAGATTGGGTCACTCAAACAAAG | -0.361
63 | ATCTCTAGGTCACAAGTTCAGTGAAAGAGAGGAC | 5.39
64 | GGAACGAGGGCAAGTGGATAGCAGAGTTTGATGG | 0.598
65 | TGTCAAAGTTCATAGGTAACGTAAGTATCCACAC | 6.63
66 | GCTATTAGTTGAAACGGCAACCGAATGATTCTCG | 0.0763
67 | CAAACTAGGACAAAGGTCAAAGTCGAGCCAACCA | 11.9
68 | CCTTACGGGTCCAGGTTATAGCACGGGTGGTACG | -0.604
69 | CGAACTAGGTCATTGACTGGACAGTGAATAGTAA | 5.78
70 | TAGCCTAGATCATGCGGGCCAGTATAGTGTCGGC | -0.742
71 | TCTGCTAGGTCAGCGATGGTCAGCTAATCTGCTA | 1.29
72 | ACAGACAGGTGATGTAGGTAACTCAGGCTATCAT | -0.171
73 | TCTTTTAGATCAAAGGTTAAGAAAGCCGAAGCCT | 7.4
74 | TCTTGTAGATCAATAGAGGTTAAGAAGGTGCGCT | 1.95
75 | TCTGCTAGGTCAGTTGGTCACCTAACGAGCTGCC | 1.75
76 | GTATCAAGGTGAATAGGTCGTTGATGAGTAGGCG | 2.08
77 | ATCTCTAGGTAACACGTTCAGTGAAAGAGAGGAC | 0.803
78 | TTACCAAGGTGAAAGGTCGTTCATGCACGCCTTG | 8.9
79 | ACACGGAGGACAAAGGTCAGAGCTACGCCAGTGA | 7.07
80 | TCATATAGGTAAACAGGTGACAGTCCGTAAGTTA | 3.91

Reference: the supplement of paper PMC6555819
